A selection: hits, their analogues and other compounds. The true share with any hit is near 2.4%.
D2 PAM-1 – D2 dopamine receptor (human) potentiation; P14416; HEK293 T-REx D2, calcium flux, EC20 dopamine potentiation; potentiation, % at 10 µM; 340,000 tested, 0.34% active;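 active = potentiation over 3 SD above the plate norm, cut at about 30% in these data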; note: 0% is about no effect
Target sequence (P14416 whole entry, looked up): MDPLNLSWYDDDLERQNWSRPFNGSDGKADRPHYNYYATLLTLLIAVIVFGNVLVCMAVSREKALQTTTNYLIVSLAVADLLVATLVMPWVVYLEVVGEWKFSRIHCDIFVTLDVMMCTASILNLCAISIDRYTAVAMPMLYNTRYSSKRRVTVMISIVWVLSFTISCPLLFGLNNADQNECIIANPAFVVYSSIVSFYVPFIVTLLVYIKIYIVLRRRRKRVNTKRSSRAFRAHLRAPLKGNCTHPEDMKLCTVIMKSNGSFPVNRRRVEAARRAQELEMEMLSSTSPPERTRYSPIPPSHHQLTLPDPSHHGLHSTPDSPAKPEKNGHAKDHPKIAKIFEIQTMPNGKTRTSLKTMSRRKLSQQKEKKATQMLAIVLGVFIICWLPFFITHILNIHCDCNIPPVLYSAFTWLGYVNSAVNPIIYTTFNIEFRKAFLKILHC
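Primary screen. Calcium kinetics in induced HEK293 T-REx D2 cells: compound pre-addition 180 s, EC20 dopamine, 180 s more.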
D2 antag – antagonizes the human D2 dopamine receptor | P14416 | HEK293 TREx D2 cells, calcium flux, dopamine EC80 | inhibition, % at 10 µM | 340,000 tested, 2% active | AID 485344; in the data active = inhibition above about 30%; inactive = below that, where a call was filed; note: 0% is about no effect
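Inhibition of EC80 dopamine-driven calcium flux, recorded kinetically, defines activity here; cells are a tetracycline-induced HEK293 T-REx line expressing force-coupled D2.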
D2 ag-1 – D2 dopamine receptor (human) agonism. 340,000 tested, 0.53% active. activation, % at 2 µM. AID 485358. HEK293 T-REx D2 cells, calcium flux agonist mode;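 active = activation over 3 SD above normal in the single-dose calcium agonist read, cut at about 30% in these data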; note: 0% is about no effect
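Tetracycline-induced HEK293 T-REx cells with force-coupled D2 receptor, plated overnight at 30 C, loaded with no-wash calcium dye. After a 10 s baseline, compound was pin-added and calcium flux read kinetically for 180 s; calcium rises flagged agonists.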
D2 ag-2 – activates the human D2 dopamine receptor | P14416 | DiscoveRx PathHunter D2 beta-arrestin, luminescence, 90 min; 100% = 57 uM dopamine signal | activation, % (test concentration not listed) | 360,000 tested, 0.084% active | AID 624465; in the data active = activation above about 40%; inconclusive = between about 15% and that limit
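DiscoveRx PathHunter D2 beta-arrestin cells (2,100/well) attached overnight, then compound-stimulated 90 min at 37 C in HBSS/10 mM HEPES/0.1% Tween-20 buffer; beta-galactosidase complementation read by luminescence after 1 h at ambient temperature. Dopamine 57 uM final (EC100) as control.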
D2 PAM-2 – positive allosteric modulators of human D2 dopamine receptor | DiscoveRx D2 beta-arrestin cells, luminescence, 90 min; 100% = 57 uM dopamine signal | 360,000 tested, 0.23% active | potentiation, % (concentration not given with the values); in the data active = potentiation above about 50%; inconclusive = mostly about 30% to 49%
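D2 cells co-treated with compound plus 50 nM dopamine (EC20) for 90 min at 37 deg C to detect potentiation. Beta-arrestin recruitment was read as enzyme-fragment luminescence after 1 h at ambient temperature. Full response was set by 57 uM dopamine.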
D3 ag – activates human D3 dopamine receptor beta-arrestin recruitment; 2,300 tested, 4% active; shares compounds with D2 ag-1; DiscoveRx D3 beta-arrestin cells, luminescence, 90 min; Potency, µM (series often up to 76.9 µM), inactives show at the top dose activation, actives largely listed as activators;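 note: potency is the fitted concentration of half-maximal effect; 100% = dopamine control response; nearly all actives have a fitted effect of over 70% in size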
D2 ag-3 – counter-screen for D3 agonists: human D2 dopamine receptor agonism; Potency, µM (top dose mostly 76.9 µM), for the others: at the highest dose activation, usual class: activators; DiscoveRx PathHunter D2 beta-arrestin, luminescence, 90 min; response scale: percent relative to full dopamine signal; 2,300 tested, 5.9% active; AID 720507; shares compounds with D2 ag-1; note: potency is the fitted concentration of half-maximal effect; % of control where 0% means no effect; nearly all actives have a fitted effect of over 70% in size
An asterisk follows results filed as active. Unless noted, calls come from the whole dose curve; as a rule, active = well fitted activation curve with a large enough effect; inconclusive = small, poorly fitted or top-dose-only effect; inactive = flat fitted curve, though single readings scatter.

O=C(CN1C(=O)COc2ccc(S(=O)(=O)N3CCOCC3)cc21)NCc1ccc(Cl)cc1 was read as D2 PAM-1 2 and D2 ag-1 0.
For Cc1ccccc1CSc1nnc2[nH]c(=O)cc(-c3ccccc3)n12 the results were D2 PAM-1 9 and D2 ag-1 -1.
`Cc1cccc(C(=O)N2CCCC(N3CCN(c4cccc(Cl)c4)CC3)C2)n1` (stereo not given) gave D2 PAM-1 3, D2 antag 4, D2 ag-1 0, D2 ag-2 1 and D2 PAM-2 -20.
CCCSc1ncc(Cl)c(C(=O)N(Cc2ccc(N(C)C)cc2)C2CCS(=O)(=O)C2)n1 (stereo not given) was read as D2 PAM-1 13.
N#Cc1c(NCCO)nc(NCc2ccccc2)c2c1CCN(Cc1ccccc1)C2 was read as D2 PAM-1 -6, D2 antag -16, D2 ag-1 0, D2 ag-2 1 and D2 PAM-2 -1.
CC1CCc2nc3ncn(Cc4ccc(Cl)cc4)c(=O)c3cc2C1 (stereo not given) was read as D2 PAM-1 -4 and D2 ag-1 0.
For Cc1ncoc1C(=O)N1CCCC(N2CCN(c3ccccc3F)CC2)C1 (stereo not given) the results were D2 PAM-1 -12, D2 antag 1, D2 ag-1 36*, D2 ag-2 -3, D2 PAM-2 -26, D3 ag -14% and D2 ag-3 -2%.
COc1ccc(C2=NOC3(CC(=O)N(c4ccc5ccccc5c4)C3=O)C2)c(OC)c1 (stereo not given) was read as D2 PAM-1 3, D2 antag 14, D2 ag-1 6, D2 ag-2 1, D2 PAM-2 5, D3 ag 5% and D2 ag-3 1%.
CN(CCOc1ccc(Cl)cc1)C(=O)c1ccc(S(=O)(=O)N2CCOCC2)cc1 was read as D2 PAM-1 2, D2 antag 6, D2 ag-1 -1, D2 ag-2 -3 and D2 PAM-2 -1.
Screening COc1cc(C#Cc2c(-c3cncn3C)n(C)c3ccc(-c4cnc(N5CCOCC5)nc4)cc23)cc(OC)c1 returned D2 ag-2 -2 and D2 PAM-2 -7.
`CC(=O)Nc1ccc(/C=N/N2C(=O)NC(C)(c3ccc(OC(F)F)cc3)C2=O)cc1` (stereo not given) gave D2 PAM-1 -14, D2 antag 47*, D2 ag-1 37*, D2 ag-2 -2, D2 PAM-2 -14, D3 ag -8% and D2 ag-3 -4%.
`O=[N+]([O-])c1cc(/C=N/N/C(=N/c2ccccn2)c2ccccn2)ccc1O` gave D2 PAM-1 -9, D2 antag -6, D2 ag-1 29, D2 ag-2 -2, D2 PAM-2 -23, D3 ag -25% and D2 ag-3 -13%.
For CN(Cc1c(C(=O)N/N=C/c2ccc(F)cc2)nnn1-c1nonc1N)C1CCCCC1 the results were D2 PAM-1 -8, D2 antag 10, D2 ag-1 -1, D2 ag-2 -3 and D2 PAM-2 -1.
`O=C(CN1CCN(C(=O)c2ccco2)CC1)Nc1cccc(S(=O)(=O)N2CCCC2)c1` gave D2 PAM-1 2, D2 antag 13, D2 ag-1 30, D2 ag-2 6, D2 PAM-2 3, D3 ag 17% and D2 ag-3 17%.
Cc1ccc(/C=N/c2sc3c(c2C#N)CCCCC3)o1 was read as D2 ag-2 14, D2 PAM-2 -3, D3 ag inconclusive and D2 ag-3 29%.
`Nc1nonc1-n1nnc(C(=O)N/N=C/c2ccc3c(c2)OCO3)c1-c1ccccc1` gave D2 PAM-1 21, D2 antag 39*, D2 ag-1 16, D2 ag-2 0, D2 PAM-2 -3, D3 ag inconclusive and D2 ag-3 -1%.
COc1ccc(-c2cc3nc(NCc4ccc(C)cc4C)n(C)c(=O)c3s2)cc1OC was read as D2 ag-2 -1 and D2 PAM-2 2.
`O=C(NCCCN1CCN(c2ccc(F)cc2)CC1)Nc1ccccc1Cl` gave D2 PAM-1 0 and D2 ag-1 0.
For CCC(C)(C)C1CCC2(CC1)NC(=O)N(CC(=O)N(C)Cc1ccc3c(c1)OCCO3)C2=O (stereo not given) the results were D2 PAM-1 -4, D2 antag 9, D2 ag-1 0, D2 ag-2 7, D2 PAM-2 0, D3 ag 1% and D2 ag-3 7%.
CCOC(=O)c1cc(S(=O)(=O)N2CCN(c3ccc(OC)cc3)CC2)[nH]n1 was read as D2 PAM-1 14.
For Cc1cc(Br)ccc1NS(=O)(=O)c1c(C)[nH]c(=O)[nH]c1=O the results were D2 PAM-1 0, D2 antag 1, D2 ag-1 0, D2 ag-2 -4 and D2 PAM-2 -3.
COC(=O)CSc1nnc(COc2ccc3ccccc3c2)o1 was read as D2 PAM-1 9, D2 antag 13, D2 ag-1 0, D2 ag-2 5 and D2 PAM-2 2.
Screening NC(=O)c1c(NC(=O)c2c(F)cccc2F)sc2c1CCN(Cc1ccccc1)C2 returned D2 PAM-1 -2, D2 antag -17, D2 ag-1 29, D2 ag-2 -1 and D2 PAM-2 -7.
Cn1cnnc1SCC(=O)Nc1ccc(C#N)cc1 was read as D2 PAM-1 -7 and D2 ag-1 -1.
`COc1ccc(C(=O)Nc2ccc(NC(=O)c3ccccc3)cc2)cc1S(=O)(=O)N1CCOCC1` gave D2 PAM-1 -18, D2 antag 16, D2 ag-1 0, D2 ag-2 3 and D2 PAM-2 -10.
Screening Cc1c(C)n(C)c2ccc(C(=O)NCCCN3CCN(c4ccccc4F)CC3)cc12 returned D2 PAM-1 -39, D2 antag 98*, D2 ag-1 67*, D2 ag-2 9, D2 PAM-2 -33, D3 ag 9% and D2 ag-3 14%.
Screening CCCN(C(=O)CCc1nc(-c2ccccc2F)no1)c1ccc(CC)cc1 returned D2 PAM-1 -2 and D2 ag-1 -1.
Screening c1ccc(N2CCN(Cc3cn4ccccc4n3)CC2)cc1 returned D2 PAM-1 -18, D2 antag 37*, D2 ag-1 70*, D2 ag-2 2, D2 PAM-2 -16, D3 ag -9% and D2 ag-3 7%.

Source: PubChem
